{"source": "ChEMBL document CHEMBL1157539", "about": "“Thousands of chemical starting points for antimalarial lead identification” (Nature, 2010)"}
{"system": "HepG2", "assay": "GSK_TCMDC: Percent inhibition of human HepG2 cell line. Test compounds present at 10uM.", "assay_type": "functional", "units": {"Inhibition": "%"}}
{"smiles": "COc1cc(CN2CCC(C(=O)Nc3ccc(-c4cccc(C)c4)cc3)CC2)ccc1O", "Inhibition": 25}
{"smiles": "COc1cccc(CNc2ncc(-c3ccsc3)c(-c3nccs3)n2)c1", "Inhibition": 9}
{"smiles": "COc1ccc(CNC(=O)Nc2cc3cc(-c4ccc(CN5CCCC5)cc4)ccc3n3c(C)nnc23)cc1", "Inhibition": 100}
{"smiles": "O=C(Nc1cccc(-c2csc(-c3nc4ccccc4[nH]3)c2)c1)c1cccnc1", "Inhibition": 18}
{"smiles": "OC(CNc1ccnc(Nc2cccc(CCN3CCOCC3)c2)n1)c1ccccc1", "note": "(stereo not drawn)", "Inhibition": 34}
{"smiles": "O=S(=O)(NC1=NCCC1)c1cccc(Nc2nc(C(F)(F)F)nc3ccccc23)c1", "Inhibition": 6}
{"smiles": "O=C(Nc1cccc(-c2ccc(-c3nc4cc(C(F)(F)F)ccc4[nH]3)s2)c1)c1cccnc1", "Inhibition": 74}
{"smiles": "Br.Cc1ccc(OCCCCON2C(=N)N=C(N)NC2(C)C)cc1C", "Inhibition": 61}
{"smiles": "Oc1ccccc1N1CCN(c2ccc(-c3nc4ccccc4[nH]3)cn2)CC1", "Inhibition": 0}
{"smiles": "O=C(NCCN1CCCCC1)c1cccc(Nc2nccc(Nc3ccc(Oc4ccccc4)cc3)n2)c1", "Inhibition": 50}
{"smiles": "O=C(Nc1ccccc1)N(Cc1ccc(-c2cccc(CNC3CCCC3)c2)cc1)C1CCN(Cc2ccccc2)CC1.O=C(O)C(F)(F)F", "Inhibition": 43}
{"smiles": "Cc1cc(=O)c2cc(Oc3ccc(OC(F)(F)F)cc3)ccc2[nH]1", "Inhibition": 20}
{"smiles": "Cc1cc(NC(=O)Nc2ccc(I)c(OCCN(C)C)c2)ccc1Br.Cl", "Inhibition": 18}
